SMILES strings stand for the structures. About 83,000 compounds went through this panel and 20% of them were active in at least one assay; those are over-represented in the sample as a whole.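 Assay: single dose, 48 h. Readout: percent growth (0 = no net growth; negative = cell death). Active: <10.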 Values without a mark were called inactive. Activity calls are given as the source filed them.

The assay relates to BT-549 breast. The assay is described as follows: NCI-60 one-dose screen, 48 h (100 = growth as untreated, 0 = no growth, -100 = all killed). Conditions: 10 µM unless noted.
With `O=C(Nc1ccc(N=Cc2c(O)[nH]c3ccccc23)cc1)Nc1ccc(S(=O)(=O)Nc2ncccn2)cc1`, the growth is 103%. For `CSc1ccc(/C(=N/N=C(N)N)c2ccc(Cl)cc2)cc1` the value was -37.3% (active).

Consider `O=c1[nH][nH]c(-c2ccc(F)cc2)c1-c1nc2ccccc2s1`, for which the growth is 98.8%.

Take `Clc1cccc(/C=N/Nc2nc(N/N=C/c3cccc(Cl)c3)nc(N3CCOCC3)n2)c1`: the growth was 92.7%. To `CCN(CC)c1ccc(/C=N/NC(=O)c2ccc(S(N)(=O)=O)cc2)c(O)c1` belongs 26.5%; to `COc1ccc(/C=N/NC(=O)c2c(N)nn(C)c2Nc2ccccc2)cc1`, 14%. As to `Cc1cc(NS(=O)(=O)c2ccc(NC(=O)CSc3nc4ccccc4c(=O)n3-c3ccccc3)cc2)no1`, the growth is 97.1%. Turning to `O=C(Nc1cccc(C(F)(F)F)c1)N1CCN(c2cc(-c3cn(-c4ccccc4)nc3-c3cccc(O)c3)ccn2)CC1`, the growth is 55.4%.

With `N#Cc1nc(-c2ccccc2)oc1N1CCC(C2(C(F)(F)F)N=N2)CC1`, the growth was 136%.

In the case of `O=C1/C(=C/c2cc(F)cc(F)c2)Cc2cc3c(cc21)OCO3`, the growth is 35.4%.

For `Clc1cccc(/C=N/Nc2nc(N/N=C/c3cccc(Cl)c3)nc(N3CCCCC3)n2)c1`, the growth was 94.9%.

Consider `Cn1c(SCC(=O)c2ccc(Br)cc2)nc2ccccc2c1=O`, for which the growth was 98.9%. To `CC(=O)C1=C(C)NC(NNc2ccccc2)=NC1c1ccc([N+](=O)[O-])cc1` (centres undefined) belongs 103%; to `COc1cccc2c1[C@H](OC)[C@]13O[C@@]1(C2=O)[C@H](O)[C@H](C)[C@@](O)(C(=O)[C@@H]1O[C@H]1C)[C@@H]3O`, -39.6% (active).

As to `COc1ccc(/C=N/NC(=O)CSc2nc(-c3cnccn3)cc(-c3cccs3)c2C#N)cc1`, the growth is 49.2%. Take `CSc1ccc(/C(=N/N=C(N)N)c2ccc(F)cc2)cc1`: the growth was 16.2%.

As to `Fc1cccc(Cl)c1/C=N/Nc1nc(N/N=C/c2c(F)cccc2Cl)nc(N2CCCCC2)n1`, the growth is 68.4%. With `NNc1nnc2nc(Nc3ccccc3)nc(Nc3ccc(S(N)(=O)=O)cc3)n12`, the growth is 107%. As to `O=C1[C@H]2Cc3c([nH]c4ccccc34)[C@H](c3ccc(Cl)cc3)N2C(=O)CN1C1CCN(CC2CCCCC2)CC1`, the growth was 70.8%.

As to `Brc1cc(-c2cc(-c3ccc4c(c3)OC=CO4)[nH]n2)cs1`, the growth was 109%.

Turning to `C#C[C@]1(O)CC[C@H]2[C@@H]3CC=C4c5sc(Nc6ncccc6C)nc5CC[C@]4(C)[C@H]3CC[C@@]21C`, the growth was -1.46% (active).

For the molecule `CNC(=O)Nc1ccc(Nc2cc(-c3ccc(-n4cccn4)cc3)[nH]n2)c(C)c1`, the growth was 111%.

With `COc1cc(C(=O)c2cc(C(C)=O)c3c(C)cccn23)cc(OC)c1OC`, the growth is 104%. To `O=C1Nc2ccccc2/C1=C/c1ccc(OCC(=O)c2ccccc2)cc1` belongs 118%; to `Cn1cc(-c2nn3cc(-c4ccncc4)nc3s2)c2cc(Br)ccc21`, 49.5%. For `CS(=O)(=O)c1ccc(/C(=N/N=C(N)N)c2ccc(F)cc2)cc1` the value was 98%.

As for `COc1cc(-c2nc(-c3ccccc3)[nH]c2-c2ccnc(NCCCNS(=O)(=O)c3ccc(C)cc3)n2)ccc1F`, the growth was 119%. With `COc1cc(NC(=O)Nc2cccc(-c3cc(=O)c4c(OC)c(OC)c(OC)cc4o3)c2)cc(OC)c1OC`, the growth is 31.9%. As for `CC(C)Sc1nc(-c2ccccc2)c(C#N)c(N2CCOCC2)n1`, the growth is 111%.

The values are drawn from PubChem BioAssay (NCI).
